Source: the supplement of paper PMC7801607

What was measured:
CHO = test: % viability of CHO cells (MTT); higher = less toxic; details: 48 h
Summary of the method: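 CHO cells seeded at 10^6 cells/well were exposed to compound at 2 or 20 µM for 48 h. Survival, as percent of untreated cells, was measured with the colorimetric tetrazolium (MTT) assay.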

HepG2-A16-CD81 = test: % inhibition of HepG2 viability (CellTiter-Glo); higher = more toxic; details: 5 µM;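 also: HepG2-A16-CD81 hepatoma cells plated as in the liver-stage assay but without sporozoites, with DMSO wells as negative and 25 µM puromycin as positive control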
[1] = system: Plasmodium falciparum NF54 stage IV/V gametocytes; test: % inhibition of gametocyte viability (PrestoBlue); higher = more inhibition; details: 48 h
Summary of the method: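 Compound was tested at 1 or 5 µM against Stage IV/V NF54 gametocytes plated at 100 µL/well (2% gametocytaemia, 5% haematocrit). After 48 h of stationary, hypoxic incubation at 37 °C, 10 µL PrestoBlue was added for 2 h before reading 612 nm fluorescence from 70 µL of transferred supernatant. Gametocyte viability inhibition, as a percentage, was scaled against vehicle and kill controls from a single run.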

[2] = system: Plasmodium falciparum NF54 asexual blood stage; test: % inhibition of asexual blood stage proliferation (pLDH); higher = more inhibition; details: 72 h
Summary of the method: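 In 96-well plates, compound at 2 or 20 µM was added to Plasmodium falciparum NF54 ring-stage cultures (1% haematocrit, 2% parasitaemia). Plates were incubated for 72 h at 37 °C in 4% CO2, 3% O2 and 93% N2, and survival was then read at 620 nm using the parasite lactate dehydrogenase assay. Inhibition of asexual proliferation, expressed as a percentage, was normalised to controls.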

[3] = system: Plasmodium falciparum NF54 stage IV/V gametocytes; test: % inhibition of gametocyte viability (ATP bioluminescence); higher = more inhibition; details: 24 h
Summary of the method: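 Density gradients were used to enrich stage IV/V NF54 gametocytes, which were then seeded into 96-well plates at 30,000 per well with compound at 1 or 5 µM. The plates were incubated at 37 °C for 24 h, and ATP was measured with the Promega BacTiter Glo bioluminescence system. Percent inhibition of gametocyte viability was normalised to the plate controls from a single run.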

[4] = system: Plasmodium falciparum NF54 stage IV/V gametocytes; test: % inhibition of gametocyte viability (luciferase reporter); higher = more inhibition; details: 48 h
Summary of the method: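 Stage IV/V gametocytes of the NF54-Pfs16-GFP-Luc line (2% gametocytaemia, 2% haematocrit) were exposed to compound at 1 or 5 µM. Incubation was 48 h at 37 °C, stationary and hypoxic. Luminescence was read on 30 µL lysate plus 30 µL Promega luciferin substrate on a GloMax-Multi+ reader with 10 s integration. Percent inhibition was normalised to DMSO and kill controls from a single run.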

SMILES	% viability of CHO cells (CHO; 2 µM) [%]	% viability of CHO cells (CHO; 20 µM) [%]	% inhibition of HepG2 viability (HepG2-A16-CD81) [%]	% inhibition of gametocyte viability ([1]; 1 µM) [%]	% inhibition of gametocyte viability ([1]; 5 µM) [%]	% inhibition of asexual blood stage proliferation ([2]; 2 µM) [%]	% inhibition of asexual blood stage proliferation ([2]; 20 µM) [%]	% inhibition of gametocyte viability ([3]; 1 µM) [%]	% inhibition of gametocyte viability ([3]; 5 µM) [%]	% inhibition of gametocyte viability ([4]; 1 µM) [%]	% inhibition of gametocyte viability ([4]; 5 µM) [%]
C[N+]1(C)CCCC(OC(=O)C(O)(c2ccccc2)c2ccccc2)C1 (stereo not drawn)	122	140	-0.474	23.3	9.34	26	73.9	< 0	< 0	< 0	3.73
COC(=O)Nc1nc2ccccc2[nH]1	99.1	110	-1.93	< 0	< 0	6.96	10.6	1.54	< 0	< 0	< 0
Nc1c(C(=O)NCc2ccco2)c2nc3ccccc3nc2n1CCN1CCCCC1	104	57.3	10.7	23.5	46.1	77.4	116	51.4	59.7	13.7	0.236
NC1(C(=O)O)CCP(=O)(O)CC1 (stereo not drawn)	113	81.6	-2.82	< 0	< 0	12.3	13.4	< 0	< 0	< 0	9.64
O=C(NC12CC3CC(CC(C3)C1)C2)c1cc2ccccc2[nH]1	103	134	5.16	36.4	12.5	35	73.8	< 0	< 0	< 0	< 0
CCCCc1ccc(C(=O)O)nc1	90.2	130	-0.607	< 0	2.97	83.3	44	5.47	< 0	7.1	6.9
CN1C(=O)C(c2ccccc2)C(=O)N(c2ccccc2)c2cc(C(F)(F)F)ccc21 (stereo not drawn)	95.2	110	3.09	20.2	14.5	-15.6	32.9	< 0	< 0	11.6	< 0
CC(C)Oc1cccc(NC(=O)c2ccccc2C(F)(F)F)c1	88.6	112	3.41	2.75	< 0	2.15	9.83	3.08	< 0	< 0	< 0
C[C@@]1(O)[C@H](O)[C@@H](CO)O[C@H]1n1ccc2c(N)ncnc21	127	92	-1.39	< 0	2.26	14.8	43.2	12.3	7.84	1.8	< 0
COc1ccccc1CN[C@H]1C2CCN(CC2)[C@H]1C(c1ccccc1)c1ccccc1	102	117	-1	17.5	8.85	-2.68	93	7.68	29.7	15.2	< 0
COc1cc(C(C)(C)CCCC(C)C)cc(OC)c1OC	108	76.7	7.92	11.5	6.64	-22	48.9	2.47	< 0	8.33	< 0
CCN1CCN(Cc2nc3ccc([N+](=O)[O-])cc3c(=O)n2-c2ccccc2F)CC1	105	105	-4.34	< 0	< 0	33	24.4	13.8	17.7	9.48	< 0
C[C@H]1CC[C@]2(NC1)O[C@H]1C[C@H]3[C@@H]4CC[C@H]5C[C@@H](O)CC[C@]5(C)[C@H]4CC[C@]3(C)[C@H]1[C@@H]2C	105	117	-5.8	13.5	28.1	35.3	33.7	< 0	< 0	14.1	0.706
